Measurements as given in PubChem BioAssay AID602376 (Johns Hopkins Ion Channel Center, 2012).
Measured potencies and affinities stand elsewhere. Records with an inconclusive call do not appear.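 The calls were made as follows: active = raises choline transporter activity at one or more tested doses and gives a fitted dose-response curve; inconclusive = no clear call, values can overlap the other calls; inactive = no choline transporter activation at any dose, or no curve.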

Each compound was assayed against High affinity choline transporter 1 (Homo sapiens) (UniProt Q9GZV3) (assay: human choline transporter potentiators, potency – cell-based, 10-point CRC, membrane potential dye, dose response (AID 602376)). Details: HEK293-CHT, choline-induced membrane potential dye, cells express CHT LV-AA mutant; series mostly up to 67 µM; percent activation: at the top concentration.
High affinity choline transporter 1 (Homo sapiens), sequence (Q9GZV3 whole entry, looked up): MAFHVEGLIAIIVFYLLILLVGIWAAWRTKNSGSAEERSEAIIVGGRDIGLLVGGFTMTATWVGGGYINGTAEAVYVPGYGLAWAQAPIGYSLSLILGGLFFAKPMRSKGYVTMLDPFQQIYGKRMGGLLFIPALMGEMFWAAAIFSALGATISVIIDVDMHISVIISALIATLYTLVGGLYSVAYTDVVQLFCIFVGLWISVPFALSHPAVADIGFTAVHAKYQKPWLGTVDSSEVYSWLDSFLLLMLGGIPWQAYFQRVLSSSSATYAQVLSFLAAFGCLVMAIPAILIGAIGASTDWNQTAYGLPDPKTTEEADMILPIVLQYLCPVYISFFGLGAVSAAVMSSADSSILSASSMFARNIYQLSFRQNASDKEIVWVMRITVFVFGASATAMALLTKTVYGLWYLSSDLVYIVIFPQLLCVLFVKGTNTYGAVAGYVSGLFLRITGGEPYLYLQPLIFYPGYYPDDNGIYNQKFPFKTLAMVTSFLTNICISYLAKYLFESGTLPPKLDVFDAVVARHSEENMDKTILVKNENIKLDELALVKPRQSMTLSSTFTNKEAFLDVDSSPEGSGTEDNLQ

Percent activation, inactive:
COc1ccc(C(=O)CSc2nnc(CNC(=O)c3ccco3)n2C)cc1 18.6%, O=C1N(Cc2cccc(Cl)c2)C[C@@H]2C[C@@H](c3ccsc3)N3CCC[C@@]123 83.3%, O=C(COc1ccccc1)NCC(c1ccco1)N1CCN(c2ccc(F)cc2)CC1 (configuration not stated) 65.2%, CC1Cc2cc(S(=O)(=O)N3CCN(c4ccccc4F)CC3)ccc2N1C(=O)C1CC1 (configuration not stated) 72.5%, COc1ccc(Br)cc1CN(C)C(=O)c1ccccc1OCc1c(C)noc1C 92.1%, Nc1sc(-c2ccccc2)n[n+]1Cc1cccc2cccnc12 135%, COc1ccc(C(=O)c2coc3ccc(O)c(CN4CCOCC4)c23)cc1 48.5%, CCOC(=O)c1c(C)nc2ccccc2c1-c1ccccc1 66.6%, CCC(C)Nc1nc(CN2CCOCC2)nc2sc3c(c12)CCC3 (configuration not stated) -28.5%, CCC(=O)N1CCN(c2ccccc2NC(=O)c2ccc([N+](=O)[O-])o2)CC1 72%, CCCCn1c(N)c(N(CCC(C)C)C(=O)c2ccc(COc3ccccc3)o2)c(=O)[nH]c1=O 58.5%, CC(=O)N1CCN(c2ccccc2NC(=O)COc2cc(C)ccc2C(C)C)CC1 19.2%, CCOC(=O)C1(CCc2ccccc2)CCN(Cc2cc(OC)c(OC)cc2OC)CC1 86.5%, COC(=O)c1ccccc1NC(=O)CN1CCN(C23CC4CC(CC(C4)C2)C3)CC1 74.9%, CC(C)CCOC(=O)/C(=C/c1ccco1)NC(=O)/C=C/c1ccccc1 37.4%, Cc1noc(C)c1CSc1nc2ccccc2c(=O)n1-c1ccccc1 78.5%, CCCC(=O)N1c2ccccc2C(=C2SC(C(=O)OC)=C(C(=O)OC)S2)C(=S)C1(C)C 43.5%
